The source of these data is PubChem BioAssay.

Calls of active or inactive are those of the source.

The nature of test [1]: small molecules captured by biotinylated probe aFSTL3 – biochemical, small-molecule microarray, fluorescence 635/667, stem cell growth factor project, primary screen (AID 1064).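 Further: measures binding of the biotinylated anti-FSTL3 antibody to printed compounds.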 The following applies: higher = more signal.
A short description of test [2]: binders from COS7 lysate, DM2A8 probe, primary screen, torsin A project, cell lysate, small-molecule microarray, fluorescence 635/667 (AID 1065). Conditions: higher = more signal, COS7 lysate expressing mutant human TOR1A.
A short description of test [3]: small molecules captured by biotinylated probe aFGF2 – biochemical, small-molecule microarray, fluorescence 635/667, stem cell growth factor project, primary screen (AID 1067).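 Further: measures binding of biotinylated aFGF2 protein to printed compounds on slides; z-score merges feature fluorescence and signal-to-noise across triplicate slides.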 The following applies: higher = more signal.
Test [4] is described as follows: small molecules captured by biotinylated probe aFGF10 – biochemical, small-molecule microarray, fluorescence 635/667, stem cell growth factor project, primary screen (AID 1071).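 Further: score merges 667 nm spot intensity and signal to noise from triplicate slides.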 Conditions: higher = more signal.
For test [5], the target named is Neurogenic locus notch homolog protein 2 (Homo sapiens) (UniProt Q04721). Nature of the test: small molecules binding Notch2 protein – biochemical, small-molecule microarray, 635 nm fluorescence, stem cell growth factors, primary screen (AID 1073). Conditions: higher = more signal.
Test [6] has as its target Pro-neuregulin-1, membrane-bound isoform (Homo sapiens) (UniProt Q02297). The test can be described thus: small molecules binding neuregulin-1 protein – biochemical, small-molecule microarray, fluorescence 635/667, psychiatric disease protein project, primary screen (AID 1075).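 Further: score combines 667 nm spot fluorescence with signal to noise.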 The following applies: NRG1 binding, 635 nm fluorescence, higher = more signal.
Test [7] has as its system Neuregulin-1 EGF-like domain. The test can be described thus: small molecules binding NRG1 EGF domain – biochemical, small-molecule microarray, 635 nm fluorescence, primary screen (AID 1081).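 Further: binding of the protein to compounds printed on small-molecule microarray slides.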 The following applies: higher = more signal.
Test [8] in a line: FRG1 expression reporter modulators in myotubes – cell-based, C2C12 myotubes, firefly/Renilla luciferase, luminescence, FRG1 inhibition for FSHD, primary screen (AID 1084). The following applies: FRG1 promoter luciferase, higher = more signal, called active from +8 up or from −8 down.
Test [9] in a line: small molecules captured by biotinylated probe aFST – biochemical, small-molecule microarray, fluorescence 635/667, stem cell growth factor project, primary screen (AID 1086).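 Further: score merges 667 nm fluorescence with signal-to-noise of each printed compound spot.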 Conditions: higher = more signal.
A short description of test [10]: binders of probe aHhip on microarray, primary screen, stem cell growth factor project, biochemical, small-molecule microarray, fluorescence 635/667 (AID 1087).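 Further: score merges spot fluorescence at 667nm with spot signal to noise ratio.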 The following applies: higher = more signal.
Test [11] relates to PRMT1 (protein arginine N-methyltransferase 1). The test can be described thus: small molecules binding arginine methyltransferase PRMT1 – biochemical, small-molecule microarray, 635 nm fluorescence, primary screen (AID 1088).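 Further: binding of Prmt1 protein to compounds spotted on small-molecule microarray slides.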 Conditions: higher = more signal.
Test [12] in a line: growth effects on S. cerevisiae YJM789 – YJM789 clinical isolate, OD600, 24 h, basal, primary screen (AID 1089).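 Further: growth of clinical yeast isolate S. cerevisiae YJM 789 seeded 1000 cells per well; test concentration not given here.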 Conditions: higher = more signal, called active from +8 up or from −8 down.
Test [13] can be described thus: S. pombe growth modifiers, basal conditions – strain 972, OD600, 24 h, no modulator, primary screen (AID 1090).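 Further: basal condition with compound alone and no growth modifier present; test concentration not given here.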 Conditions: S. pombe 972 growth, higher = more signal, called active from +8 up or from −8 down.
A short description of test [14]: budding yeast growth modifiers under rapamycin – strain BY4716, OD600, 96 h, primary screen (AID 1091). Further: test concentration not given here. The following applies: S. cerevisiae BY4716 + rapamycin, higher = more signal, called active from +8 up or from −8 down.
Test [15] has as its target Torsin-1A-interacting protein 2 (Homo sapiens) (UniProt Q8NFQ8). The test can be described thus: small molecules binding lysate-expressed LULL1 – cell lysate, human LULL1 lysate, 635/667 nm fluorescence, primary screen (AID 1092).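 Further: probe is lysate of COS7 cells overexpressing human LULL1; score merges per-feature 667 nm fluorescence with signal-to-noise.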 Conditions: small-molecule microarray, hLULL1 lysate binding, 635 nm fluorescence; higher = more signal.
A short description of test [16]: optical density change of DRC41 E. coli – strain DRC41, OD650, 24 h, E. coli filamentation project, primary screen (AID 1093).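 Further: MC1000 strain lacking acrAB efflux and sulA so SOS filamentation is blocked; test concentration not given here.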 The following applies: E. coli DRC41 growth, higher = more signal, called active from +8 up or from −8 down.
A short description of test [17]: probe aLefty2 binding to arrayed compounds – biochemical, biotinylated probe, 635/667 nm fluorescence, primary screen (AID 1094).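 Further: score merges spot fluorescence near 667 nm with spot signal-to-noise ratio.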 The following applies: small-molecule microarray, higher = more signal.
The test system of test [18] is Noggin (protein binding on small-molecule microarray). The test can be described thus: small molecules binding Noggin protein – biochemical, 635/667 nm fluorescence, primary screen (AID 1095).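 Further: score merges 667 nm feature fluorescence with signal to noise over triplicate slides.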 Conditions: 635 nm fluorescence, higher = more signal.
For test [19], the target named is Neurogenic locus notch homolog protein 3 (Homo sapiens) (UniProt Q9UM47). The test can be described thus: small molecules binding NOTCH3 protein – biochemical, 635/667 nm fluorescence, primary screen (AID 1096). Conditions: small-molecule microarray, 635 nm fluorescence, higher = more signal.
A short description of test [20]: probe aEGFR binding to arrayed compounds – biochemical, biotinylated probe, 635/667 nm fluorescence, primary screen (AID 1097).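 Further: probe is a biotinylated anti-EGFR antibody binding compounds printed on slides; score combines fluorescence near 667 nm and signal to noise of each spot.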 Conditions: small-molecule microarray, higher = more signal.

Chain of Pro-neuregulin-1, membrane-bound isoform (Homo sapiens) (Q02297 whole entry, looked up, the tested form may be a part, canonical isoform): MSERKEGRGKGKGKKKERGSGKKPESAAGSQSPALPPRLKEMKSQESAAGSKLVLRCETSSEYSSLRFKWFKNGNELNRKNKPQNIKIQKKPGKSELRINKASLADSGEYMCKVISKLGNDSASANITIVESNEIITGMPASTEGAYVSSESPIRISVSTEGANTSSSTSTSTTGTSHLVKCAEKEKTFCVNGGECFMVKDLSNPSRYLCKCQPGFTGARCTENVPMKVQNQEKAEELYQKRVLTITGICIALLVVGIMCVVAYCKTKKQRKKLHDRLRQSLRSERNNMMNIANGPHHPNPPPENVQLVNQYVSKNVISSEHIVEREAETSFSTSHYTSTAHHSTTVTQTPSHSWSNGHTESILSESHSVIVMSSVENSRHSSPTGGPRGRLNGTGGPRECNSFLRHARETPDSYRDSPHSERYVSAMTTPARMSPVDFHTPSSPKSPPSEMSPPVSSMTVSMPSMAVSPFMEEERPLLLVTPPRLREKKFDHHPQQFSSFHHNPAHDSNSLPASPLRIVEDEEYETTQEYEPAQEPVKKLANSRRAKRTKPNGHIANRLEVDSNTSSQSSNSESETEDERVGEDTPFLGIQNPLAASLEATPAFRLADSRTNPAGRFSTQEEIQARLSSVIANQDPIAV
Chain of Neurogenic locus notch homolog protein 2 (Homo sapiens) (Q04721 whole entry, looked up, canonical isoform): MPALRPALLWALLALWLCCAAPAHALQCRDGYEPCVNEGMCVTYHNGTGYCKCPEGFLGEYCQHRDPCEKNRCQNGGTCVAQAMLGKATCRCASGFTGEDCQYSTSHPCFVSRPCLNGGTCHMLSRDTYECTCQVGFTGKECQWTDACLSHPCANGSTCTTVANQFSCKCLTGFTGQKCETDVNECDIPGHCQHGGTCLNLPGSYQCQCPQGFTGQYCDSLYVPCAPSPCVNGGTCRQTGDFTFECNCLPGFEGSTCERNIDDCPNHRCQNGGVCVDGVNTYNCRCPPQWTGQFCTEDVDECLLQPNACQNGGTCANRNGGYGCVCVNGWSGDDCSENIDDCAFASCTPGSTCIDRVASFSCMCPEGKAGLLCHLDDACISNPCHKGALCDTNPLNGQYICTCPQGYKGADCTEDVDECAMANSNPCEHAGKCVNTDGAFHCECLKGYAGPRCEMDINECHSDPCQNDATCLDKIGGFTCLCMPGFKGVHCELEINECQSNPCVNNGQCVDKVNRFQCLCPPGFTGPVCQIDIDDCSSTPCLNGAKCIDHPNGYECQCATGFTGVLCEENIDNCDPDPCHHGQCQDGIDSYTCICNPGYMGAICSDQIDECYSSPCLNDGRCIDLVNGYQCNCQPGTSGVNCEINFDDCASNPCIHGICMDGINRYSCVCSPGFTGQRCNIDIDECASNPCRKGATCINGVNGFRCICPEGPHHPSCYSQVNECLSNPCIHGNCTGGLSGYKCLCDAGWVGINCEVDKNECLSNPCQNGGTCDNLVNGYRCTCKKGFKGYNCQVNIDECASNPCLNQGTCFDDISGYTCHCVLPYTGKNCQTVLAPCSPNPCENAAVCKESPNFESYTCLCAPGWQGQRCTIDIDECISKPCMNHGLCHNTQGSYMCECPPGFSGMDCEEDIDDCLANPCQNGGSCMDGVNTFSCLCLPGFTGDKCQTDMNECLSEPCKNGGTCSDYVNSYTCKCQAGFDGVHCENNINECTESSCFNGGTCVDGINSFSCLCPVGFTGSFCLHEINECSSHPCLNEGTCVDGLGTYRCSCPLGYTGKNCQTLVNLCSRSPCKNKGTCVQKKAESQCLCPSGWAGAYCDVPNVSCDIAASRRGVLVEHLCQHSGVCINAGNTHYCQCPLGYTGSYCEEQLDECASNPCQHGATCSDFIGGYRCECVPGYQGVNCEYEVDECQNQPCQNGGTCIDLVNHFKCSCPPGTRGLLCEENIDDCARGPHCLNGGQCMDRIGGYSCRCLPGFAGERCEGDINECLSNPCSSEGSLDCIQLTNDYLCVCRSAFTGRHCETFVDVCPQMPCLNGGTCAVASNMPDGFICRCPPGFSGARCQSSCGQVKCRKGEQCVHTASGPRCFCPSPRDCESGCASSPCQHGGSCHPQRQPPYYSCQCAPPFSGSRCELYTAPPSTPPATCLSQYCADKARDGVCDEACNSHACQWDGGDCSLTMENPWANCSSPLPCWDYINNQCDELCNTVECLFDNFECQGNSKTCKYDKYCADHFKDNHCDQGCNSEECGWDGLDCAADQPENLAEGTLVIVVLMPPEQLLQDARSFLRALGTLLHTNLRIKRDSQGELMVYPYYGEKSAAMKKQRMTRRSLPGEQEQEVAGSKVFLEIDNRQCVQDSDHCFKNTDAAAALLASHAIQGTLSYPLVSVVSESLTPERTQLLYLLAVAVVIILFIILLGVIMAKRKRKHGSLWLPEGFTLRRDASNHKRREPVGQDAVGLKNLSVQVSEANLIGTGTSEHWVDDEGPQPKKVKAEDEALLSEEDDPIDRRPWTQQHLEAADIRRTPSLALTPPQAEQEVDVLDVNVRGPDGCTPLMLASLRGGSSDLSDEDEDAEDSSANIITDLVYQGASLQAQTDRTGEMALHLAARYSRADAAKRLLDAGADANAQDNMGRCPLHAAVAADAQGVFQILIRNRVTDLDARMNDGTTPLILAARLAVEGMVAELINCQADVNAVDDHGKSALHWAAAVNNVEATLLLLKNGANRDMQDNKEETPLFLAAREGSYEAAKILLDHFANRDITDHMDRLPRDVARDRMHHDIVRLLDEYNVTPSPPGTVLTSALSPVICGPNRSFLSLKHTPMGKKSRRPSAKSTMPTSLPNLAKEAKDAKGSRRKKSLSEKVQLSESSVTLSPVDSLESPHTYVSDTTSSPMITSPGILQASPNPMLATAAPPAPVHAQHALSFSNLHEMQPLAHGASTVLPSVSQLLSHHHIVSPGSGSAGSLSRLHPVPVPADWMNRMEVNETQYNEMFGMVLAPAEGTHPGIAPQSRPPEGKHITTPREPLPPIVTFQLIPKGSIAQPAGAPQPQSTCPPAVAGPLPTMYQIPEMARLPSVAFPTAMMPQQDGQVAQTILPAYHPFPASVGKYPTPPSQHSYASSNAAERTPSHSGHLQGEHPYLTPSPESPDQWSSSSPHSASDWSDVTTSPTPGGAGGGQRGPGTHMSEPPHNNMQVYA
Chain of Torsin-1A-interacting protein 2 (Homo sapiens) (Q8NFQ8 whole entry, looked up): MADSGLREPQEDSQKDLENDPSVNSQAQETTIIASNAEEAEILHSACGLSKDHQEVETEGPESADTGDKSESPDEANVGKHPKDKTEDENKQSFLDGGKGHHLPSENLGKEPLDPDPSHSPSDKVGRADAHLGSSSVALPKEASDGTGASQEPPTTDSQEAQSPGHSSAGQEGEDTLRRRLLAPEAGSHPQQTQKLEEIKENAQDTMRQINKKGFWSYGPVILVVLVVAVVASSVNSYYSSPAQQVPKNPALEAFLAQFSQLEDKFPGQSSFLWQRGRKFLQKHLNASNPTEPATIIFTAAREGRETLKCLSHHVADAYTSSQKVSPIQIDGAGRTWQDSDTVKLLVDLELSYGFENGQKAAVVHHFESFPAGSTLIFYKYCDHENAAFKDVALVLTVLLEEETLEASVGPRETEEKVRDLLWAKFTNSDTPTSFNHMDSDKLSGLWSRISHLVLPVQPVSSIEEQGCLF

As for `CC(C)NC(=O)[C@@]1(C)c2ccccc2C(=O)N(Cc2cc(C(F)(F)F)cc(C(F)(F)F)c2)[C@H]1c1ccc(CO)cc1`, the composite z-score in test [1] was 0.43; in [2], -1.42; in test [3] it was -0.128; in test [4], -0.477; in [5], -0.753; in test [6], 0.353. The composite z-score was 1.27 in [7]; -0.213 in [9]; -0.374 in test [10]; 1.4 in [11]; 3 in test [15]; -0.239 in [17]. The composite z-score in test [18] is -0.729; in test [19] it was -0.301; in test [20], -0.295. The z-score in test [8] was -1.38 (inactive); in [12], 0.49 (inactive); in [13] it was 0.155 (inactive); in [14], -0.0902 (inactive); in [16] it was -0.0192 (inactive).

For `O=C1C2C=CC(C(O)c3cccc4ccccc34)N(Nc3ccccc3F)C2C(=O)N1c1ccccc1` (stereo not given), the composite z-score in [1] is 0.154; in test [2], -0.371; in test [3] it was -0.0209; in [4] it was 0.64; in test [5], 1.67; in test [6] it was 1.27. Also, the composite z-score was 1.23 in [7]; 1.23 in test [9]; -0.0672 in [10]; 1.54 in test [11]; 3.69 in [15]; 0.13 in test [17]. Further, the results for the composite z-score in test [18], in [19] and in test [20] were 0.0926, 1.12 and 0.222, respectively. In addition, the z-score in test [8] is 0.856 (inactive); in [12], 0.0692 (inactive); in [13] it was 0.865 (inactive); in test [14], 1.01 (inactive); in test [16] it was -0.316 (inactive).

In the case of `C=C(/C(=C/C[C@H](OC(C)=O)c1ccc(CO)o1)c1cc(C(=O)OC)ccc1OC)C(C)C`, the composite z-score in [1] was -0.0849; in test [2], -0.442; in [3], -0.0637; in [4], 0.597; in test [5], 0.102; in test [6], -0.306. For the same compound, the composite z-score in [7] was 0.53; in test [9], 0.031; in test [10], 0.119; in [11], 0.57; in test [15], 0.381; in [17], -0.0485. The results for the composite z-score in test [18], in test [19] and in [20] were 0.58, 0.368 and -0.0206, respectively. Also, the z-score in test [8] was -0.601 (inactive); in test [12], 1.02 (inactive); in test [13] it was -0.967 (inactive); in test [14], 0.0168 (inactive); in test [16], 0.865 (inactive).

As to `CC(C)C(O)C1C=CC2C(=O)NC(=O)C2N1Nc1ccc(Cl)cc1Cl` (stereo not given), the composite z-score in test [1] is 0.889; in test [2], 0.206; in [3], -0.0675; in test [4], -0.0108; in test [5] it was 0.514; in test [6], 1.98. In addition, the composite z-score is 1.16 in [7]; 0.464 in test [9]; -0.0645 in [10]; 0.119 in test [11]; 3.18 in test [15]; 0.112 in test [17]. For the same compound, the composite z-score in [18] is -0.463; in test [19], 0.0316; in test [20] it was -0.122. For the same compound, the z-score in test [8] was -0.903 (inactive); in test [12], 0.376 (inactive); in test [13], -0.843 (inactive); in test [14], 1.5 (inactive); in test [16], -0.805 (inactive).

Consider `C=C(COC)/C(=C/C[C@H](OC(C)=O)c1ccc(CO)o1)c1cc(C(=O)OC)ccc1OC`, for which the composite z-score in test [1] was -0.113; in test [2] it was 0.183; in [3], -0.129; in test [4], 0.779; in test [5] it was -0.925; in test [6], 0.0136. For the same compound, the composite z-score in test [7] was 0.7; in test [9], -0.0787; in test [10] it was 0.0749; in [11], 0.404; in test [15] it was 1.67; in test [17], -0.142. For the same compound, the composite z-score in test [18] is 0.493; in test [19], 0.217; in test [20], -0.284. Besides, the z-score in [8] is 0.0728 (inactive); in test [12], 0.517 (inactive); in test [13], -0.131 (inactive); in [14] it was 0.0604 (inactive); in [16], 0.796 (inactive).
